Data taken from PubChem BioAssay.
Records with an inconclusive call do not appear. Unmarked numbers belong to inactive results. The source made the active and inactive calls. Cut-off read from the data, not from the text of the source: active = fluorescence slope change above about 50%; inconclusive = mostly about 31% to 49%; inactive = weaker than that.

Biological target: ATP-dependent translocase ABCB1 (Homo sapiens) (UniProt P08183)
Assay: P-glycoprotein substrate transport blockade – cell-based (AID 377)
Settings: MDR1-expressing cells, fluorescent substrate accumulation slope; stronger effect = higher value; concentration not given here

Chain of ATP-dependent translocase ABCB1 (Homo sapiens) (P08183 whole entry, looked up): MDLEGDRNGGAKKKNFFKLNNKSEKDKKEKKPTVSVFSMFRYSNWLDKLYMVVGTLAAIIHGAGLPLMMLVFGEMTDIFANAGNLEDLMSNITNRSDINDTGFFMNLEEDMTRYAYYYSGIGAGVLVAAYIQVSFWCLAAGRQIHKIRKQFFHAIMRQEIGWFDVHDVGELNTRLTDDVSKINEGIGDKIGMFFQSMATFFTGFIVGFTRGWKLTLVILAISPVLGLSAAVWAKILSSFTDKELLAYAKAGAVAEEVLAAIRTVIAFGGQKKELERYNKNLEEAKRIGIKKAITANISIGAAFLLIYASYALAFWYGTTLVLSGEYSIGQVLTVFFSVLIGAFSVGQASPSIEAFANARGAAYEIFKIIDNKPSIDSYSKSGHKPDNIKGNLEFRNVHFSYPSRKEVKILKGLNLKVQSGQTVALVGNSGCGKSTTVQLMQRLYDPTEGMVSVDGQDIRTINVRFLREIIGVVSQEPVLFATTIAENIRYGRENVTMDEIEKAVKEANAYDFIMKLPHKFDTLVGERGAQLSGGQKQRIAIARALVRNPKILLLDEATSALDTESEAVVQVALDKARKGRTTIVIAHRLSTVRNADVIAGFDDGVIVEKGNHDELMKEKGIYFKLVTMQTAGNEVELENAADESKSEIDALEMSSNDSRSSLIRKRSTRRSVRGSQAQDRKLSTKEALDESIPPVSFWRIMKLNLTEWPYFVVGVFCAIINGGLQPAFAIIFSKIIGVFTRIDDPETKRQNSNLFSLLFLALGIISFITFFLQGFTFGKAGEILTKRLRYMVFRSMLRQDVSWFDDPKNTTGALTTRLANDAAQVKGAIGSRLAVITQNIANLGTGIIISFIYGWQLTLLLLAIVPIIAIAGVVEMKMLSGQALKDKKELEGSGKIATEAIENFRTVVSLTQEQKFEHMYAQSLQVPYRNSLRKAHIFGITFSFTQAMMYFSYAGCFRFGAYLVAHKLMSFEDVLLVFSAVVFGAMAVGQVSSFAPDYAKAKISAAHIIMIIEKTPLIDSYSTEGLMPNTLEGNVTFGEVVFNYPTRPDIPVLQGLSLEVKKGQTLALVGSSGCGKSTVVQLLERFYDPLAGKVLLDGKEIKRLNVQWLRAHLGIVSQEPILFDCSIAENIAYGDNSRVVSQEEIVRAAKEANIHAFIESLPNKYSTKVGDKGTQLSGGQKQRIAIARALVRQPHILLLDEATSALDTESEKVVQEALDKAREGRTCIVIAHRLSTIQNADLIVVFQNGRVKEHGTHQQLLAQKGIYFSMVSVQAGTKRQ

Oc1cc(O)c2c(c1)O[C@H](c1ccc(O)c(O)c1)[C@H](O)C2
fluorescence slope change: -0.6%

Cc1cc2c(C(C)C)c(O)c(O)c(C=O)c2c(O)c1-c1c(C)cc2c(C(C)C)c(O)c(O)c(C=O)c2c1O
fluorescence slope change: 93.5% (active)

NC(N)=NC(=O)Cc1c(Cl)cccc1Cl
fluorescence slope change: 82% (active)

CN1CCN(C(c2ccccc2)c2ccccc2)CC1
fluorescence slope change: 59.4% (active)

COc1ccc2nc(S(=O)Cc3ncc(C)c(OC)c3C)[nH]c2c1 (stereo not given)
fluorescence slope change: 50.5% (active)

CCN(CC)Cc1cc(Nc2ccnc3cc(Cl)ccc23)ccc1O
fluorescence slope change: 54.8% (active)

COc1cc2c3cc1Oc1cc(ccc1O)C[C@@H]1c4c(cc(OC)c(O)c4Oc4ccc(cc4)C[C@@H]3N(C)CC2)CC[N+]1(C)C
fluorescence slope change: 8.4%

CCOC(=O)C1=C(C)NC(C)=C(C(=O)OC)C1c1cccc(Cl)c1Cl (stereo not given)
fluorescence slope change: 28.6%

CC[C@]12CCCN3CCc4c(n(c5ccccc45)[C@@](O)(C(=O)OC)C1)[C@@H]32
fluorescence slope change: 8.1%

O=C(c1ccc(F)cc1)C1CCN(CCn2c(=O)[nH]c3ccccc3c2=O)CC1
fluorescence slope change: -1%

CCOC(=O)C1=C[C@]2(CC)CCCN3CCc4c(n1c1ccccc41)[C@@H]32
fluorescence slope change: 107% (active)

COC(=O)[C@@H]1[C@H]2C[C@H]3c4[nH]c5ccccc5c4CCN3C[C@@H]2CC[C@@H]1O
fluorescence slope change: 52.6% (active)

CN1CCCCC1CCN1c2ccccc2Sc2ccc(S(C)=O)cc21 (stereo not given)
fluorescence slope change: 54.4% (active)

Cc1scc2c1N(C(=O)CN1CCN(C)CC1)c1ccccc1NC2=O
fluorescence slope change: 65.1% (active)

CN1CCC(=C2c3ccccc3C=Cc3ccccc32)CC1
fluorescence slope change: 178% (active)

CC(C)NCC(O)COc1ccc(CCOCC2CC2)cc1 (stereo not given)
fluorescence slope change: 1%

CC(=O)OCC(=O)[C@@]1(O)[C@H](C)C[C@H]2[C@@H]3CCC4=CC(=O)C=C[C@]4(C)[C@@]3(F)[C@@H](O)C[C@@]21C
fluorescence slope change: 109% (active)

C[C@]12C=CC(=O)C=C1CC[C@H]1[C@@H]3C[C@@H](O)[C@](O)(C(=O)CO)[C@@]3(C)C[C@H](O)[C@@]12F
fluorescence slope change: 27%

Nc1ccc(S(=O)(=O)Nc2ccc(Cl)nn2)cc1
fluorescence slope change: -13.4%

COc1cc(OC)c(C(=O)CCCN2CCCC2)c(OC)c1
fluorescence slope change: 82.5% (active)
